The text below walks through data of publication PMC7826789 (International Journal of Molecular Sciences, 2021).

The first test relates to TEK.
For the compound `Cl.O=C(Nc1ccc(Oc2ccc3[nH]c(NC(=O)c4ccccc4)nc3c2)cc1)Nc1cc(C(F)(F)F)ccc1F` [GW709042A], the Kinases covered entry is recorded as “TEK”.

For the compound `COC(=O)Nc1nc2ccc(Oc3ccc(NC(=O)Nc4cc(C(F)(F)F)ccc4F)cc3)cc2s1.Cl` [GW693917A], the Kinases covered entry is on record as “TEK”.

In the case of `Nc1ncnc2occ(-c3ccc(NC(=O)Nc4cc(C(F)(F)F)ccc4F)cc3)c12` [GW770249X], the Kinases covered entry is given as “TEK”.

In the case of `Cl.O=C(Nc1ccc(Oc2ccc3[nH]c(NC(=O)c4ccco4)nc3c2)cc1)Nc1cc(C(F)(F)F)ccc1F` [GW683134A], the Kinases covered entry is recorded as “TEK”.

A further test deals with TYK2.
Take `COc1ccc(-c2cc3c(N)ncnc3o2)cc1` [GW642138X]: the Kinases covered entry is “TYK2”.

On to `Nc1ncnc2[nH]c(-c3ccccc3)nc12` [AH5015], for which the Kinases covered entry is “TYK2”.

For the compound `CN(C)C/C=C/C(=O)Nc1ccc(C(=O)Nc2cccc(Nc3ncc(Cl)c(-c4c[nH]c5ccccc45)n3)c2)cc1` [THZ1], the Kinases covered result is on record as “TYK2”.
